Screen size: about 11,000 compounds; about 310 (2.8%) were called active. The sample holds actives, similar compounds and a random draw of the others, so the mix is not that of the screen. Cut-off read from the data, not from the text of the source: active = activity change below about -85%; inactive = the rest.

The test relates to intestinal alkaline phosphatase [Mus musculus]. Briefly: mouse intestinal phosphatase enzyme activation – biochemical, luminescence, single concentration, confirmation (AID 434970). The note with it: purified mouse IAP, CDP-Star luminescence, 30 min, at 10 µM; activation factor: measured here: IAP activation factor, stronger effect = higher value; activity change, negative = activation: stronger effect = lower value.
Regarding `COc1cc(OC)c2c(-c3ccccc3)cc(=O)oc2c1C(CCN1CCOCC1)c1ccc2c(c1)OCO2` (centres undefined), the activation factor came to 0.932 and the activity change, negative = activation was 6.8% (inactive).
For `CCOC(=O)c1ccc(NC(=S)NCCc2ccccc2F)cc1` the same measures were 1.3 and -29.6% (inactive).
Regarding `CCc1cc(Cn2nc(-c3ccccc3)cc2C(=O)NCc2cccc(C(F)(F)F)c2)on1`, the activation factor was 2.52 and the activity change, negative = activation is -152% (active).
The like results for `O=C(Nc1ccc(Cl)cc1)Nc1ccc(-c2cnco2)cc1` were, in that order, 1.34 and -34.5% (inactive).
Turning to `Cc1ccc(-c2nnc(SCC(=O)NNC(=O)COc3cccc4ccccc34)n2C)cc1`, the activation factor is 1.03 and the activity change, negative = activation was -3.2% (inactive).
On to `Cc1ccc(NC(=O)C2CCCNC2=O)nc1` (centres undefined), for which the activation factor was determined as 0.929 and the activity change, negative = activation was 7.05% (inactive).
For `Cn1cc(NC(=O)Nc2ccc(C(F)(F)F)cc2)c(C(F)(F)F)n1`, the activation factor was 1.86 and the activity change, negative = activation is -86.1% (inactive).
For `CNC[C@@H]1Oc2ccc(NC(=O)Nc3cccc4ccccc34)cc2C(=O)N([C@@H](C)CO)C[C@@H]1C` the same measures were 2.43 and -143% (active).
For `Cc1ccc(CNC(=S)NC2CCC(C(C)(C)C)CC2)cc1` (centres undefined) the same measures were 2 and -99.9% (active).
For `Cc1ccc(SCCNC(=S)Nc2ccc(C)c(C)c2)cc1` the same measures were 1.46 and -45.9% (inactive).
Regarding `CCC(C)OC(=O)c1cc(C)nc2c(Br)cc(Br)cc12` (centres undefined), the activation factor is 1.02 and the activity change, negative = activation is -2% (inactive).
The like results for `CCN(CC(=O)NCc1ccc(F)cc1)Cc1nc2ccccc2c(=O)[nH]1` were, in that order, 1.14 and -14.2% (inactive).
For `COc1ccc(-c2noc(CCCC(=O)NCCc3ccccc3)n2)cc1OC` the same measures were 0.998 and 0.25% (inactive).
For `C[C@H](CO)N1C[C@H](C)[C@@H](CN(C)S(=O)(=O)c2ccccc2)Oc2ccc(NC(=O)Nc3ccccc3)cc2C1=O` the same measures were 2.62 and -162% (active).
In the case of `CCOC(=O)c1cnn(-c2ccc(Cl)cc2)c1C1CCN(C(=O)OC(C)(C)C)CC1`, the activation factor was 1.12 and the activity change, negative = activation was -12.1% (inactive).
`C[C@@H]1CN([C@@H](C)CO)C(=O)Cc2cc(NC(=O)Nc3cccc4ccccc34)ccc2O[C@@H]1CN(C)S(C)(=O)=O`: the activation factor came out at 1.46 and the activity change, negative = activation is -46.2% (inactive).
`Cc1ccccc1C(=O)/C=C1\NC(=O)CS1`: the activation factor worked out at 1.05 and the activity change, negative = activation is -5.35% (inactive).
The like results for `COc1ccc2[nH]c3c(c2c1)CCN1C(=O)C(CC(=O)NCc2cccc(C(F)(F)F)c2)C[C@H](C(=O)N2CCOCC2)[C@@]31C` (some centres undefined) were, in that order, 1.08 and -8.45% (inactive).
For `COc1ccc(OC)c(NC(=O)Cn2c(=O)n(CC(=O)NCc3ccco3)c(=O)c3ccccc32)c1` the same measures were 0.997 and 0.3% (inactive).
The like results for `COc1cc(OC)c(C2N(c3ccccn3)C(=O)C3CCCN32)cc1OC` (centres undefined) were, in that order, 1.11 and -10.6% (inactive).
As for `COc1ccc2[nH]c3c(N4CC(C)OC(C)C4)ncnc3c2c1` (centres undefined), the activation factor stood at 1.17 and the activity change, negative = activation is -17.4% (inactive).
For `O=C(Nc1ccc(F)c(Cl)c1)C1CC(=O)n2c(nc3ccccc32)N1` (centres undefined) the same measures were 2.42 and -142% (active).
The like results for `O=C(NCc1ccncc1)c1nnc(Cc2c(F)cccc2Cl)o1` were, in that order, 0.951 and 4.9% (inactive).
The like results for `COc1ccc(C2/C=C\CN(S(=O)(=O)c3ccc(C)cc3)CC(=O)N2Cc2cccc(F)c2)cc1` (centres undefined) were, in that order, 1.08 and -8% (inactive).
With `FC(F)Oc1ccc(NC(=S)NC2CCCCCCC2)cc1`, the activation factor was 1.38 and the activity change, negative = activation is -38% (inactive).
The like results for `Oc1c(C=C2N=c3ccccc3=N2)sc(=S)n1-c1ccc(F)cc1` were, in that order, 0.615 and 38.5% (inactive).
For `CCCc1[nH]nc2c1C(Cc1ccccc1)C(C#N)=C(N)O2` (centres undefined) the same measures were 0.921 and 7.85% (inactive).
As for `C=C(C)c1cccc(C(C)(C)NC(=O)NCC2COCCO2)c1` (centres undefined), the activation factor is 1.09 and the activity change, negative = activation is -9.1% (inactive).
For `S=c1[nH]nc(CSc2nc3ccccc3s2)n1Cc1ccccc1` the same measures were 1.1 and -10.1% (inactive).
For `O=C(Nc1ccc(SC(F)F)cc1)c1cccc2nc3ccccc3nc12`, the activation factor came to 0.946 and the activity change, negative = activation was 5.4% (inactive).
The like results for `O=C(CN1CCN(Cc2ccccc2Cl)C1=O)NCc1ccco1` were, in that order, 0.935 and 6.45% (inactive).
The like results for `Cc1cccc(C2=NN(c3ccccc3)[C@H](CO)[C@H]2c2ccc(Cl)cc2)c1` were, in that order, 1.89 and -89.3% (inactive).
For `Cc1ccc(NC(=O)N/C=C/c2ccc(Cl)cc2)cc1` the same measures were 1.09 and -9.1% (inactive).
Consider `O=C1CC(c2ccco2)Sc2nc3ccccc3n21` (centres undefined), for which the activation factor amounted to 0.801 and the activity change, negative = activation is 19.9% (inactive).
For `Cc1cc2oc(=O)cc(-c3ccccc3)c2c(C)c1-c1ccc(N(C)C)cc1` the same measures were 0.885 and 11.4% (inactive).
The like results for `O=C(Nc1cccc(F)c1)c1ccccc1` were, in that order, 1.01 and -0.8% (inactive).
As to `COc1ccc(C2CC(c3ccccc3Cl)=NN2c2ccc(S(N)(=O)=O)cc2)cc1` (centres undefined), the activation factor came out at 2.18 and the activity change, negative = activation is -118% (active).
Regarding `CCn1c(=O)c(C(=O)NCCN2CCCCC2)c(O)c2ccccc21`, the activation factor was 0.851 and the activity change, negative = activation was 14.8% (inactive).
The like results for `CCn1c(NCc2ccc(N(C)C)cc2)nc2ccccc21` were, in that order, 1.11 and -10.6% (inactive).
For `COc1ccc(CNC(=S)Nc2ccc(F)c(Cl)c2)cc1OC` the same measures were 1.56 and -56.2% (inactive).
The like results for `O=C(CSc1nnc(C2CC2)n1Cc1ccccc1)N1CCN(S(=O)(=O)c2ccccc2)CC1` were, in that order, 1.04 and -4.25% (inactive).
For the compound `COc1ccccc1NC(=O)CCNS(=O)(=O)c1ccc2[nH]c(=O)oc2c1`, the activation factor turned out to be 0.265 and the activity change, negative = activation was 73.5% (inactive).
For `COc1cccc(NC(=O)Nc2cc(NC(=O)Nc3cccc(OC)c3)c(C)nc2C)c1` the same measures were 1.65 and -65.3% (inactive).
For `CCOc1ccc(OCCCN(C)C)cc1` the same measures were 0.976 and 2.4% (inactive).
The like results for `CCN(CC)S(=O)(=O)c1cccc(NC(=O)c2cc3ccccc3o2)c1` were, in that order, 0.883 and 11.7% (inactive).
Regarding `COc1ccc(CCNC(=O)c2cc(-c3cc(Cl)cc(Cl)c3)oc2C)cc1`, the activation factor worked out at 2.07 and the activity change, negative = activation was -107% (active).
For `C[C@@H]1CN([C@@H](C)CO)C(=O)c2cc(NC(=O)Nc3ccc4c(c3)OCO4)ccc2O[C@H]1CN(C)S(=O)(=O)c1ccc(F)cc1` the same measures were 1.65 and -64.8% (inactive).
Regarding `O=C(Nc1ccc(Cl)c(Cl)c1)N1CCSCC1`, the activation factor worked out at 1.13 and the activity change, negative = activation is -13.4% (inactive).
For `CC(=O)Nc1ccc(SCC(=O)OCC(=O)NC(=O)NCc2ccco2)cc1` the same measures were 0.893 and 10.7% (inactive).
For `CC1CCCN(C(=O)C2(NC(=O)Nc3cccc(F)c3)CCCCC2)C1` (centres undefined) the same measures were 1.81 and -81.1% (inactive).
On to `FC(F)(F)c1cccc(NC(=S)NCc2ccccc2)c1`, for which the activation factor was found to be 1.69 and the activity change, negative = activation was -69.2% (inactive).
For `Cc1c(Cl)cccc1NC(=O)CCN1CCCCCC1` the same measures were 0.984 and 1.6% (inactive).
For `CC(CN1CCN(C)CC1)OC(=O)c1ccc(Cl)cc1` (centres undefined) the same measures were 0.929 and 7.05% (inactive).
The like results for `CC(C)N1CC2=C(OC(N)=C(C#N)C2c2cccnc2)/C(=C/c2cccnc2)C1` (centres undefined) were, in that order, 0.917 and 8.3% (inactive).
As for `O=C(Nc1cccc(C(F)(F)F)c1)NC1CCCCC1`, the activation factor was determined as 2.1 and the activity change, negative = activation is -110% (active).
For `S=C(NCc1ccccc1)NCc1ccc(CNC(=S)NCc2ccccc2)cc1` the same measures were 1.39 and -39.4% (inactive).
The like results for `O=C(Cn1c(-c2ccccc2Cl)nc2ccccc21)Nc1cccc(Cl)c1` were, in that order, 2.51 and -151% (active).
For `COc1ccc(NC(=O)Nc2ccc3c(c2)C(=O)N([C@H](C)CO)C[C@H](C)[C@@H](CN(C)S(=O)(=O)c2ccccc2)O3)cc1` the same measures were 1.98 and -97.7% (inactive).
Regarding `Cn1c(=O)c2c(nc(SCC(=O)N3CCCCCC3)n2C)n(C)c1=O`, the activation factor is 1.08 and the activity change, negative = activation was -7.85% (inactive).
Take `CCN(Cc1cc2ccccc2[nH]c1=O)S(=O)(=O)c1ccccc1`: the activation factor amounted to 1.02 and the activity change, negative = activation was -1.85% (inactive).
Take `COC(=O)c1ccc(N2CCN(C)CC2)c(NC(=O)c2cc3ccccc3o2)c1`: the activation factor came out at 1.03 and the activity change, negative = activation is -3.1% (inactive).
The like results for `Cc1cc2c(ncn2C)c(NS(=O)(=O)c2cc(Cl)ccc2Cl)c1C` were, in that order, 0.946 and 5.45% (inactive).
In the case of `CCN(CC)c1nc(N)c2c(N)n(-c3ccccc3C)c(=S)c(C#N)c2c1C#N`, the activation factor is 0.823 and the activity change, negative = activation is 17.8% (inactive).
The like results for `CCCCOC(=O)C1=C(C)NC2=C(C(=O)CCC2)C1c1cc(OC)ccc1OC` (centres undefined) were, in that order, 1.09 and -9.15% (inactive).
For `COc1cccc(NS(=O)(=O)Cc2ccccc2)c1` the same measures were 0.904 and 9.6% (inactive).
Turning to `O=c1oc2cc(OCc3ccc([N+](=O)[O-])cc3)ccc2c2c1CCCC2`, the activation factor is 0.909 and the activity change, negative = activation was 9.15% (inactive).
The like results for `CCOC(=O)c1ccc(N2CCN(c3ccccc3F)CC2)c(NC(=O)Nc2cccc(OC)c2)c1` were, in that order, 4.62 and -362% (active).
For `CN1C(=O)CSc2ccc(NC(=O)NCCC3=CCCCC3)cc21` the same measures were 2.22 and -122% (active).
For `Cc1cc(C)cc(NC2=NC3(CCCCC3)N=C(N)N2)c1` the same measures were 3.22 and -222% (active).
As to `Cc1ccc(NC(=O)Nc2ccc(F)cc2)cc1Cl`, the activation factor is 1.51 and the activity change, negative = activation was -50.8% (inactive).
Turning to `S=C(NCCNCc1ccccc1)NC1CCCCC1`, the activation factor was found to be 1.18 and the activity change, negative = activation is -18% (inactive).
`O=C(Nc1cccc(Cl)c1)Nc1cccc(Cl)c1`: the activation factor came out at 3.21 and the activity change, negative = activation is -221% (active).
